Structures are written as SMILES. Results filed as inconclusive are left out. The source made the active and inactive calls. Calls come from the whole dose curve; as a rule, active = well fitted activation curve with a large enough effect; inconclusive = small, poorly fitted or top-dose-only effect; inactive = no such curve, though single readings can be large or run the other way.

The nature of this experiment: FLuc inhibitory activity for the follow-up compounds in a cell-based assay to assess the activity of miR-21. The note with it: HeLa miR-21-FLuc reporter, luciferase luminescence, 48 h; series mostly up to 38.3 µM. An excerpt: NCGC Assay Overview: Firefly (Photinus pyralis) luciferase is one of the most commonly used transcriptional reporters. It is considered one of the more dynamically responsive reporters - that is, responsive to changes in reporter transcription - as it requires no post-translational modifications and is enzymatically active directly after protein synthesis (Wood, 1998). With no endogenous expression in mammalian cells and without the requirement of external excitation, it offers very little background signal, thus generally providing excellent signal to background for most assays. Previous profiling work to determine the prevalence of compounds that affect FLuc enzymatic activity (PubChem AID 411) identified that ~3% of the MLSMR library (then at ~72K) inhibited FLuc (Auld et al., 2008). […] Of the compounds identified in this profile that inhibited FLuc, 151 compounds were selected for further analysis, in an effort to better understand their mode of inhibiting FLuc. The assay described here was to determine the activity of the compounds in a cell-based firefly luciferase reporter gene assay originally designed to identify antagonists of miR-21. Compounds that inhibit miR-21 or compounds that stabilize FLuc intracellularly are identified as active compounds in the assay.
NCGC Assay Protocol Summary: Reagents: In-house detection reagent: 300mM Tris-HCl, 300mM Trizma base, 300mM MgCl, 1% Triton-X100, 5mM DTT, 500uM Coenzyme A trilithium salt (Sigma #C3019),450uM ATP (Sigma #A7699), 1mM D-luciferin sodium salt monohydrate (Biosynth #L8240) HeLa cells stably expressing firefly luciferase (FLuc) under the control of a CMV promoter (upstream) and a miR-21 binding sequence directly downstream of the gene. These cells endogenously express miR-21. Control compounds used were two known firefly luciferase inhibitors (3-(5-(3-chlorophenyl)-1,2,4-oxadiazol-3-yl)benzoic acid and 5-(2-fluorophenyl)-3-phenyl-1,2,4-oxadiazole), and DMSO. Assay Summary: 6uL of HeLa miR-21-FLuc cells in assay buffer (DMEM, Invitrogen #21063-029; 10% FBS, HyClone #SH30071.03) were dispensed at 2000cells/well (3.3 x 10^5 cells/mL) into Greiner solid-white TC-treated 1536-well plates using a Multidrop Combi (Thermo Fisher Scientific). Plates were incubated for one hour at 37 degree Celsius, 95% humidity, 5% CO2. These assay plates were then treated with 23nL of compound or DMSO using a Kalypsys pin tool, which allows for delivery of a 12-point titration of each compound to the assay plate, with a final compound concentration ranging from approximately ~38uM to 0.2nM. Assay plates were then incubated for 48 hours. After incubation, plates were allowed to come to RT for one hour prior to delivery of 3uL of 3X luciferase detection reagent. After a 15 minute incubation to allow for cell lysis, luciferase activity was measured using a ViewLux CCD imager (PerkinElmer), with an average exposure time of 2-12 seconds.
Turning to `O=C(O)c1cccc(NC(=O)c2cccc(S(=O)(=O)Nc3cccc(F)c3)c2)c1`, the Potency result is “inactive”. For `Cc1ccc(C(=O)O/N=C(\N)c2ccccn2)cc1` the value was 0.2 µM (active); for `COc1ccc(-c2cccc(C(=O)Nc3cccc(C(=O)O)c3)c2)cc1`, 4.49 µM (active); for `CCn1c(C)nc2cc(-c3nc4n(n3)Cc3ccccc3-4)ccc21`, 0.1 µM (active). The figure for `Cc1c(C)c2ccc(OCC(=O)Nc3ccccn3)c(C)c2oc1=O` is 0.0056 µM (active); for `COc1ccc(CC(=O)Nc2ccc(-c3nc4ccccc4s3)c(C)c2)cc1` it is 14.2 µM (active). As for `COc1ccc2nc(NC(=O)c3cccs3)sc2c1`, the Potency was 10 µM (active).

With `CCc1noc(C)c1C(=O)Nc1nc2ccc(OC)cc2s1`, the Potency was 12.6 µM (active). `Cc1c(NC(=O)C(C)(C)C)cccc1-c1nc2ccccc2s1`: the Potency is 10 µM (active).

In the case of `Cn1c(N/N=C/c2cc3ccccc3nc2Cl)nc2ccccc21`, the Potency was 0.711 µM (active). As to `O=S(=O)(c1ccc(-c2nc3ccccc3s2)cc1)N1CCCC1`, the Potency was 2 µM (active).

Turning to `O=C(Nc1ccccc1C(=O)O)c1ccc(NC(=O)C2CCCO2)cc1` (stereo not given), the Potency entry was “inactive”. For `CCOc1ccc2nc(NC(=O)c3ccccn3)sc2c1`, the Potency is 0.0565 µM (active). `COc1ccc(C(=O)Nc2ccccc2C(=O)N/N=C/c2ccc(O)c(OC)c2)cc1`: the Potency result was “inactive”. `COc1ccc(-c2nc3ccccc3s2)cc1O`: the Potency was 1.79 µM (active). For the molecule `COc1ccc(C(=O)Nc2nc3ccc(OC)cc3s2)cc1`, the Potency was 2.83 µM (active).

As to `O=C(O)c1cccc(NC(=O)c2ccccc2NC(=O)c2ccccc2F)c1`, the Potency result was “inactive”. On to `CCOc1ccc(C(=O)Nc2ccccc2C(=O)O)cc1`, for which the Potency is 1.13 µM (active). The figure for `Cc1ccc(C(=O)Nc2ccccc2C(=O)O)cc1S(=O)(=O)N1CCCCCC1` is 2.83 µM (active); for `O=C(Nc1ccccc1C(=O)O)c1cc(S(=O)(=O)Nc2cccc(F)c2)ccc1Cl` it is “inactive”; for `Nc1ccccc1C(=O)Nc1cccc(C(=O)O)c1` it is 11.3 µM (active). `O=C(O)c1cccc(NC(=O)c2ccc(COc3ccc(Cl)cc3)cc2)c1`: the Potency was 12.6 µM (active). Turning to `Cc1ccc2sc(-c3ccc(N)cc3)nc2c1`, the Potency was 0.0504 µM (active). For the molecule `COc1ccc(-c2nc3ccccc3s2)cc1NC(=O)c1ccc(F)cc1`, the Potency is 12.6 µM (active).

For the molecule `O=C(Nc1cccc(-c2nc3ccccc3s2)c1)c1cc(-n2cnnc2)ccc1Cl`, the Potency is 4.49 µM (active). Regarding `Cc1ccc(C(=O)Nc2cccc(C(=O)O)c2)cc1`, the Potency was 0.126 µM (active). The figure for `COc1ccc(CC(=O)Nc2cccc(C(=O)Nc3ccccc3C(=O)O)c2)cc1OC` is 5.04 µM (active); for `COc1ccc(C(=O)Nc2ccccc2-c2nc3ccccc3s2)c(OC)c1` it is 22.5 µM (active). Consider `Cc1ccc2sc(-c3ccc(NC(=O)c4cc(-n5cnnc5)ccc4Cl)cc3)nc2c1`, for which the Potency was 1.79 µM (active). Consider `CN(C)c1cccc(C(=O)Nc2ccc(-c3nc4ccccc4s3)cc2)c1`, for which the Potency is 0.503 µM (active). `Cc1cccc(C(=O)Nc2ccc(-c3nc4ccccc4s3)cc2Cl)c1`: the Potency is 12.6 µM (active). On to `O=C(COC(=O)c1ccccc1[N+](=O)[O-])c1ccc2c(c1)OCO2`, for which the Potency was 5.04 µM (active). Take `COc1ccc2nc(NC(=O)c3ccc([N+](=O)[O-])o3)sc2c1`: the Potency is 4.49 µM (active). As for `O=C(Nc1ccccc1C(=O)O)c1cccc(NC(=O)c2ccc(Br)o2)c1`, the Potency entry was “inactive”.

For `O=C(Nc1ccccc1-c1nc2ccccc2s1)c1ccc(Br)o1`, the Potency is 22.5 µM (active). As to `CCCC(=O)Nc1nc2ccc(OCC)cc2s1`, the Potency is 2.83 µM (active). For the molecule `O=C(O)c1cccc(NC(=O)c2ccc(Cl)c(S(=O)(=O)N3CCCCCC3)c2)c1`, the Potency is 0.634 µM (active). Turning to `Cc1ccc2nc(-c3ccc(NC(=O)CN4CCN(C(=O)c5ccco5)CC4)cc3)sc2c1`, the Potency is 4.49 µM (active).

As to `COc1ccc2nc(NC(=O)c3nc(S(=O)(=O)Cc4ccc(C)cc4)ncc3Cl)sc2c1`, the Potency is 2.52 µM (active). As to `CC(C)(C)C(=O)Nc1ccc(-c2nc3ccccc3s2)cc1`, the Potency entry is “inactive”.

The values above are taken from PubChem BioAssay AID602477 (National Center for Advancing Translational Sciences (NCATS), 2012).
